Results from PubChem BioAssay AID1851 (National Center for Advancing Translational Sciences (NCATS), 2009).
Values joined by “and” are separate entries in the source; they are usually repeats but may differ in a detail not shown here. Identical values can stand only once. Screen size: about 16,000 compounds; about 5,800 (36%) were called active. About 23% were inconclusive and are not listed. Some of the results follow. Unmarked numbers belong to inactive results. Calls follow the shape of the dose curve; as a rule, active = well fitted curve in the direction sought with a large enough effect; inconclusive = small, poorly fitted or top-dose-only effect, or effect the other way; inactive = no such curve, though single readings can be large or run the other way.
% is scaled to controls: 0 for no effect and ±100 for the full control effect.

Each compound was assayed against Cytochrome P450 2C19 (Homo sapiens) (UniProt P33261) (assay: Cytochrome panel assay with activity outcomes). Conditions: recombinant CYP, pro-luciferin dealkylation, luminescence, p450-cyp2c19; series mostly up to 57.1 µM; activity, negative = inhibition: at the top concentration.
Sequence of Cytochrome P450 2C19 (Homo sapiens) (P33261 whole entry, looked up): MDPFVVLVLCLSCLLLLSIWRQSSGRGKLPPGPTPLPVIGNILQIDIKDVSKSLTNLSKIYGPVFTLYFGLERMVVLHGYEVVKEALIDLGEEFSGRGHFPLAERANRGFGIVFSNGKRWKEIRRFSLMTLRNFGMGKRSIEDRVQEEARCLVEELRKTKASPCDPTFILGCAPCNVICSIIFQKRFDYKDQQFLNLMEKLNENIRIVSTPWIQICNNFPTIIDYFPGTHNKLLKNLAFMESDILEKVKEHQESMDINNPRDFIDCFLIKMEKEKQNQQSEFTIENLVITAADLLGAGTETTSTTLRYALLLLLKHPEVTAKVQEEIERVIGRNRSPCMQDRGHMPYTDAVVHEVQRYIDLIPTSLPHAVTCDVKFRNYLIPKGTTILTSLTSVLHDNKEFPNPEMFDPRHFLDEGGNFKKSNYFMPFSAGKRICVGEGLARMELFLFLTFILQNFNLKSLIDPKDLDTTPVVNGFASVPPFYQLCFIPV
`CCCCOC(=O)c1cc2c(cn1)[nH]c1ccccc12` was tested, and the AC50 was 5.01 µM (active).
For `N#Cc1cccc(-c2nc(Nc3ccccc3)c3ccccc3n2)c1`, the “activity, negative = inhibition” value was 15.4%.
For `Cc1cc(NC(=S)NC(=O)CC(C)C)ccc1Br`, the AC50 was 3.55 µM (active).
With `O=C(c1ccncc1)N1CCC2(CC1)CN(C(c1ccccc1)c1ccccc1)C2` the “activity, negative = inhibition” value was -40.4%.
In the case of `CCNc1ncc2nc(-c3ccc(Cl)cc3)c(=O)n(C[C@H]3CCCO3)c2n1`, the “activity, negative = inhibition” value is reported as 9.08%.
For `CN(C)c1ccc(-c2cc(NCc3ccccc3)ncn2)cc1`, the “activity, negative = inhibition” value was -21.1%.
`c1nc(NCCN2CCOCC2)c2cc(-c3ccoc3)ccc2n1` was tested, and the “activity, negative = inhibition” value was 6.18%.
`Cc1ccccc1S(=O)(=O)Oc1ccccc1C(=O)Oc1ccccc1` was tested, and the AC50 was 1.78 µM (active).
With `C=CCOC(=O)C1=C(C)NC(SC)=C(C#N)C1c1cccs1` (configuration not stated) the AC50 was 0.178 µM (active).
For `O=C(N/N=C/c1cc([N+](=O)[O-])ccc1N1CCNCC1)c1ccc([N+](=O)[O-])cc1`, the “activity, negative = inhibition” value was -15.8%.
`c1cc2c(cc1C(N1CCNCC1)N1CCNCC1)OCO2` showed an activity, negative = inhibition of 14.2% [at 11.4 µM].
For `O=C(CCOc1ccccc1)Nc1ccccc1`, the AC50 was 3.55 µM (active).
In the case of `COc1ccc(CC(=O)NC(=S)Nc2ccc(S(=O)(=O)NC(C)(C)C)cc2)cc1`, the AC50 is reported as 25.1 µM (active).
With `COc1ncc2nc(-c3cccs3)c(=O)n(-c3ccccc3)c2n1` the “activity, negative = inhibition” value was -18.4%.
`CCC(=O)Nc1cc2c(cc1C(=O)c1ccccc1)OCCO2` was tested, and the AC50 was 14.1 µM (active).
With `N[C@H](CCC(=O)NCC(=O)O)C(=O)O` the “activity, negative = inhibition” value was -14.1%.
For `O=c1n(-c2ccccc2)c(=O)n2n1CC[C@H]1/C(=N\OC[C@@H](O)COCc3ccco3)[C@H]3O[C@@H]3[C@@H](O)[C@@H]12`, the activity, negative = inhibition was 18.2% [at 11.4 µM] and 1.03% [at 11.4 µM].
In the case of `CC(C)Oc1ccc(N2CC(C(=O)OCC(=O)NCc3ccccc3)CC2=O)cc1` (configuration not stated), the AC50 is reported as 15.8 µM (active).
In the case of `C=CCNC(=O)c1csc(-c2ccccc2)n1`, the AC50 is reported as 10 µM (active).
In the case of `CCCS(=O)(=O)N1CCCC(C(=O)NCCCOC(C)C)C1` (configuration not stated), the “activity, negative = inhibition” value is reported as -15.6%.
For `COC(=O)C1=C(C)Nc2ncnn2C1c1cccnc1` (configuration not stated), the “activity, negative = inhibition” value was -24.7%.
With `Cc1n[nH]c(C)c1S(=O)(=O)N1CCOCC1` the “activity, negative = inhibition” value was 2.95%.
In the case of `Nc1c(-c2cccs2)cnn1-c1nc(-c2ccc(Cl)cc2Cl)cs1`, the AC50 is reported as 0.0708 µM (active).
With `CS(=O)(=O)Nc1cccc(-c2ccc3ncnc(NCc4cccs4)c3c2)c1` the AC50 was 15.8 µM (active).
With `CC1CCN(CC[C@@H]2CCCN2S(=O)(=O)c2cccc(O)c2)CC1` the “activity, negative = inhibition” value was 15.1%.
For `NNC(=O)CNC(c1ccccc1)c1cc(Br)ccc1NC(=O)c1ccccc1Br` (configuration not stated), the AC50 was 7.08 µM (active).
In the case of `O=[N+]([O-])c1ccc(CSCc2ccc(Cl)cc2)cc1`, the AC50 is reported as 0.398 µM (active).
With `CCNc1ncc2nc(CCc3ccccc3)c(=O)n(CCC#N)c2n1` the AC50 was 15.8 µM (active).
For `COC(=O)[C@@]1(Cc2ccc(F)cc2)[C@H]2c3cc(C(=O)N4CCCC4)n(CCc4c[nH]c5ccc(OC)cc45)c3C[C@H]2CN1C(=O)c1ccccc1`, the AC50 was 7.94 µM (active).
For `COCCNC(=O)C1CC(c2cccc(OC)c2)=NO1` (configuration not stated), the “activity, negative = inhibition” value was -24.6%.
`O=C(Nc1ccccc1)[C@@]12C[C@@H]1/C(=N/O)c1ccccc1O2` was tested, and the AC50 was 10 µM (active).
With `OCCN=c1cc(-c2ccccc2)oc2ccc(Cl)cc12` the AC50 was 1.58 µM (active).
For `Cc1ccc(NCCC(=O)c2ccc(Cl)cc2)cc1C`, the AC50 was 1.26 µM (active).
For `COC(=O)Cc1cc(=O)n2[nH]c(C)c(-c3ccccc3)c2n1`, the “activity, negative = inhibition” value was -19%.
For `COc1ccc(-c2cc(C(F)(F)F)n3nc(C(=O)N4CCCCC4)cc3n2)cc1`, the AC50 was 14.1 µM (active).
In the case of `O=C(O)C[C@@H](C(=O)O)C1c2ccccc2-c2ccccc21`, the “activity, negative = inhibition” value is reported as 26.9% [at 11.4 µM].
With `C/C(CCN1CCc2nc(-c3ccccc3)c(-c3ccccc3)cc2C1)=N\O[C@@H](C)c1cn([C@H](CO)Cc2ccccc2)nn1` the activity, negative = inhibition was -17.8% [at 11.4 µM] and -16.4% [at 11.4 µM].
In the case of `CCNc1ncc2nc(-c3cc(F)cc(F)c3)c(=O)n(-c3ccc(OC)cc3)c2n1`, the “activity, negative = inhibition” value is reported as -5.14%.
For `COc1cccc(-c2ccc3ncnc(N4CCOCC4)c3c2)c1`, the AC50 was 3.98 µM (active).
With `CCN1CCN(c2nn3c(=O)c4ccccc4nc3c3ccccc23)CC1` the “activity, negative = inhibition” value was -58.2%.
`CC(=O)c1ccc(OC(=O)C2c3ccccc3Oc3ccccc32)cc1` was tested, and the AC50 was 25.1 µM (active).
For `Cc1ccc(OCCNC(=O)c2cncc(Br)c2)cc1C`, the AC50 was 6.31 µM (active).
`O=c1c(-c2ccccc2)nc2cnc(N3CCOCC3)nc2n1C[C@H]1CCCO1` was tested, and the “activity, negative = inhibition” value was -4.21%.
In the case of `Cc1noc(C)c1-c1nccc(-n2ccnc2)n1`, the AC50 is reported as 3.98 µM (active).
With `CCOC(=O)N1CCN(c2c(-c3ccccc3)c3cc(Cl)ccc3[nH]c2=O)CC1` the AC50 was 3.16 µM (active).
Work on `Cc1ccc(S(=O)(=O)N[C@@H]2COC(=O)C/C=C\[C@H](C)COC(=O)N[C@@H](C)C(=O)C/C=C\[C@H]2C)cc1` yielded an activity, negative = inhibition of -6.82% [at 11.4 µM].
In the case of `Cc1ccc(/C=C/C2=Cc3c(sc(NC(=O)CSc4n[nH]c(N)n4)c3C#N)C(C)(C)C2)o1`, the AC50 is reported as 4.47 µM (active).
`CC(C)C(=O)N[C@H]1CCCN1C(=O)/C=C\c1ccccc1` gave an activity, negative = inhibition of -19.8% [at 11.4 µM].
For `O=C(O)c1cc(=O)cc(C(=O)O)[nH]1`, the “activity, negative = inhibition” value was 14.5%.
Compound `O=C(O)c1cc(=O)[nH]c(SCc2ccccc2)n1` has an activity, negative = inhibition of -23.4% [at 11.4 µM].
Work on `CC(C)=CCC/C(C)=C/CO/N=C1/C[C@@H](O)[C@@H](O)[C@@H]2[C@H]3C(=O)N(c4ccc(F)cc4F)C(=O)[C@@H]3CC[C@@H]12` yielded an activity, negative = inhibition of -9.14% [at 11.4 µM].
For `S=c1[nH]nc(CSCc2ccccc2Cl)n1-c1ccccc1`, the AC50 was 0.708 µM (active).
With `Cc1ccc(CNC(=O)Cn2cncn2)cc1` the AC50 was 7.94 µM (active).
With `CC(C)CN1CCC2(CC1)CCN(C(=O)c1csnn1)CC2` the “activity, negative = inhibition” value was -18%.
In the case of `Cc1ccccc1-n1c(=O)cc(N2CC(C)OC(C)C2)[nH]c1=O` (configuration not stated), the “activity, negative = inhibition” value is reported as 3.85%.
`O=C(Nc1cccn(Cc2c(Cl)cccc2Cl)c1=O)c1ccc(Cl)cc1Cl` was tested, and the AC50 was 0.794 µM (active).
`CC(C)(C)c1[nH]nc2c1C(c1ccc(OC(=O)c3ccco3)cc1)C(C#N)=C(N)O2` (configuration not stated) was tested, and the “activity, negative = inhibition” value was -28.5%.
For `CCN(CC)S(=O)(=O)c1ccc(OC)c(NC(=O)c2cc([N+](=O)[O-])ccc2Cl)c1`, the “activity, negative = inhibition” value was -26.7%.
With `CN(C)C(=O)/N=N\C(=O)N(C)C` the “activity, negative = inhibition” value was -47.9%.
For `CC(C)(C)NS(=O)(=O)c1ccc(NS(=O)(=O)c2ccc(F)cc2)cc1`, the “activity, negative = inhibition” value was 4.37%.
With `Cc1cccc(NC(=O)C23CCC(C)(C2Br)C3(C)C)c1` (configuration not stated) the AC50 was 4.47 µM (active).
With `COc1ccc(-c2cc(C(F)(F)F)nc(N3CCCCC3)n2)cc1OC` the AC50 was 3.16 µM (active).
